aSyn UTR act: Activators working through SNCA 5'UTR binding (MLPCN) | AID 1814 | alpha-synuclein 5'UTR reporter, activators screen | hit rate 7.1% among 300,000 | activity score, % (tested at 7.5 µM), hits read low; in the data active means activity score below about -60%
* hit, by the source's call. Not all results are given here.

CC(C)(C)c1cc(NC(=O)c2cccnc2)no1 was read as aSyn UTR act -102*.
CCOc1ccc(C(=O)NC(=S)Nc2cccc(S(=O)(=O)NC3=NCCC3)c2)cc1 was read as aSyn UTR act 111.
For COc1ccc(C/C(=N\O)c2ccc(OC)cc2)cc1 the results were aSyn UTR act -89*.
`Cc1ccc(-c2noc(CNc3ccccc3)n2)cc1` gave aSyn UTR act -78*.
O=C(COc1ccccc1Cl)N1CCc2ccccc2C1 was read as aSyn UTR act -91*.
Cc1cc(C(=O)CN2C(=O)C(=O)N(Cc3ccccc3)C2=O)c(C)n1-c1ccc2c(c1)OCCO2 was read as aSyn UTR act -74*.
COc1cc2nc(Nc3ccc(F)cc3)nc(N)c2cc1OC was read as aSyn UTR act -131*.
`CNc1sc(C(=O)c2cccs2)c(N)c1-c1nc2ccccc2s1` gave aSyn UTR act -157*.
For CC(C)c1ccc(CNc2ncc(Br)cn2)cc1 the results were aSyn UTR act -153*.
`O=c1[nH]cnc2nn(-c3ccccc3)nc12` gave aSyn UTR act -82*.
NC(=O)c1ccccc1NC(=O)c1ccc2ccccc2c1 was read as aSyn UTR act -139*.
For Cc1ccc(-n2[nH]c(C)c(C=NCc3ccncc3)c2=O)cc1 the results were aSyn UTR act -65*.
`CCn1nccc1C(=O)Nc1ccc(C(=O)OC(C)C)cc1` gave aSyn UTR act -163*.
`COc1ccc2oc(C(=O)NC(C)(C)C)c(C)c2c1` gave aSyn UTR act -138*.
`CN(C)c1ccc(CC(=O)c2nc3ccccc3s2)cc1` gave aSyn UTR act -125*.
`Oc1ccccc1-c1cc(-c2ccco2)[nH]n1` gave aSyn UTR act -256*.
Screening S=C(c1ccc(-c2ccccc2)cc1)N1CCOCC1 returned aSyn UTR act 64.
For Cc1cc(C(=O)CS(=O)(=O)c2ccccc2)cc(C)c1O the results were aSyn UTR act -85*.
For O=S(=O)(Nc1cccc(-c2ccc(N3CCCCCC3)nn2)c1)c1cccc(F)c1 the results were aSyn UTR act -108*.
Screening CCCCOc1ccc(C(=O)Nc2cccc(C)n2)cc1 returned aSyn UTR act -68*.
`COc1ccc(OC)c2c1sc(=NC(=O)C1COc3ccccc3O1)n2C` (stereo unspecified) gave aSyn UTR act -128*.
`O=C(NCCc1ccccc1)c1ccc2c(c1)OCO2` gave aSyn UTR act 91.
`Cc1occc1C(=O)N/N=C/c1ccc(OCc2ccccc2)cc1` gave aSyn UTR act -138*.
O=C(NC(=S)Nc1nc2c(ccc3ccccc32)s1)c1cccs1 was read as aSyn UTR act -63*.
Screening O=C(c1ccc(CS(=O)Cc2ccccc2Cl)o1)N1CCN(C2CCCCC2)CC1 (stereo unspecified) returned aSyn UTR act -74*.
Screening CC(C)(C)C(=O)c1cnc(Nc2ccccc2Cl)s1 returned aSyn UTR act -146*.
`COCc1cc(=O)n2[nH]c(-c3cccc(Br)c3)cc2n1` gave aSyn UTR act -75*.
O=C(Nc1ccc2c(c1)OCO2)c1ccc(Cl)nc1 was read as aSyn UTR act -90*.
Screening Oc1ccc(Cl)cc1CNc1ccc(Br)cn1 returned aSyn UTR act -142*.
For Cc1ccc(NC(=O)CN2C(=O)N/C(=C/c3ccc(N4CCOCC4)cc3)C2=O)cc1 the results were aSyn UTR act -118*.
For CC1CCc2c(C(=O)NCc3ccccn3)csc2C1 (stereo unspecified) the results were aSyn UTR act -84*.
`Cc1ccnc(N/C=C/C(=O)c2ccc(Br)cc2)c1` gave aSyn UTR act -62*.
Screening COc1c(Cl)cc(C(=O)NN)cc1Cl returned aSyn UTR act 99.
Screening c1ccc2c(c1)CCN(c1nc3cc4c(cc3s1)OCO4)C2 returned aSyn UTR act -122*.
`COC(=O)c1ccc(OCCOc2ccccc2)cc1` gave aSyn UTR act -131*.
For CC(C)(C)c1ccc(OCC(O)CN2CCOCC2)cc1 (stereo unspecified) the results were aSyn UTR act -120*.
For Cc1nn(-c2ccc(Br)cc2)c(=O)c2ccccc12 the results were aSyn UTR act -113*.
C/C(=N\NC(=O)c1ccccc1N)c1ccc(NC(=O)Cc2ccccc2)cc1 was read as aSyn UTR act -68*.
Cc1cc(C)c2nc(-n3nc(C)cc3N)cc(C)c2c1 was read as aSyn UTR act -162*.
For CC1Oc2ccccc2C=C1/C=N/Nc1ccc(C(=O)O)cc1 (stereo unspecified) the results were aSyn UTR act -95*.
For COC(=O)C1CCN(C(=O)c2oc3c(Cl)cc(C)cc3c2C)CC1 the results were aSyn UTR act -74*.
For CCS(=O)(=O)Nc1cccc(-c2nc3cccnc3s2)c1 the results were aSyn UTR act -62*.
`CCOC(=O)c1ccc(NC(=O)/C=C/c2cccs2)cc1` gave aSyn UTR act -251*.
`Cc1cc(C)c(S(=O)(=O)Nc2cc(SCC(=O)O)c(O)c3ccccc23)cc1C` gave aSyn UTR act 67.
For Cc1nn(-c2ccccc2)c(C)c1/C=N/NC(=O)c1cc(-c2ccccc2)n[nH]1 the results were aSyn UTR act 82.
For Cc1ccc(N=Nc2cc(C)ccc2N)cc1 the results were aSyn UTR act 61.
Cn1ncc([N+](=O)[O-])c1C(=O)Nc1ccc(-c2nc3ccccc3o2)cc1 was read as aSyn UTR act -130*.
For CCCOc1ccc(-c2csc(N)n2)cc1[N+](=O)[O-] the results were aSyn UTR act -81*.
`O=C(NC(=S)NCC1CCCO1)c1ccc(Br)o1` (stereo unspecified) gave aSyn UTR act -108*.
C=CCNC(=O)c1cc2c(=O)n3ccccc3nc2s1 was read as aSyn UTR act -218*.
For O/N=C/c1ccc(OCc2ccccc2)c(Cl)c1 the results were aSyn UTR act -104*.
`CCCn1c(N2CCN(CC(=O)c3c(C)n(C)c4ccc(OC)cc34)CC2)nc2c1c(=O)[nH]c(=O)n2C` gave aSyn UTR act 63.
`Cc1csc(NC(=O)NCC2CCCC(CNC(=O)Nc3nc(C)cs3)C2)n1` (stereo unspecified) gave aSyn UTR act -66*.
Screening Fc1ccc(-c2nnn(Cc3ccccc3Cl)n2)cc1 returned aSyn UTR act -69*.
`N#C/C(=N\Nc1cccc(F)c1)C(=N)N1CCCCCC1` gave aSyn UTR act -95*.
`Cc1ccccc1OCC(=O)Nc1ccc2c(c1)OCCO2` gave aSyn UTR act -180*.
For COc1cccc(C(=O)Nc2cc3c(cc2C(C)=O)OCCO3)c1 the results were aSyn UTR act -72*.
`Cc1ccc(N2C(=O)/C(=C/c3ccco3)SC2=S)cc1` gave aSyn UTR act -94*.
Screening O=C(Nc1cccc(F)c1)c1ccc(-c2ccccc2Cl)o1 returned aSyn UTR act -173*.
CCCCCN1C=CC(=C2C(=O)c3ccccc3C2=O)C=C1 was read as aSyn UTR act 113.
Screening Nc1c(-c2ccc(Cl)cc2)cnc2c(-c3ccccc3)cnn12 returned aSyn UTR act -205*.
Screening CCCCn1cnc2c(cnn2-c2ccc(F)cc2)c1=O returned aSyn UTR act -123*.
Nc1ccc2nc(-c3ccccc3)[nH]c2c1 was read as aSyn UTR act -126*.
For Cc1ccc2cc(C3C(C#N)=C(N)Oc4c3ccc3cccnc43)c(=O)[nH]c2c1 (stereo unspecified) the results were aSyn UTR act 61.
For Clc1ccc(/C=N\Nc2ccccc2)cc1 the results were aSyn UTR act -67*.
`CCCC(=O)NC(c1ccc(Cl)cc1Cl)c1ccc2cccnc2c1O` (stereo unspecified) gave aSyn UTR act 64.
For CCC1CCCCN1CCCNC(=O)CC1Oc2ccccc2NC1=O (stereo unspecified) the results were aSyn UTR act -75*.
For CN1C2=CC=CC=CC2=[N+](C)C12C([N+](=O)[O-])=CC(=[N+]([O-])[O-])C=C2[N+](=O)[O-] (stereo unspecified) the results were aSyn UTR act -73*.
Screening COC(=O)C1C(=O)C(C(=O)/C=C/c2ccccc2)C(=O)CC1(C)C (stereo unspecified) returned aSyn UTR act -134*.
C=C(C)CNC(=S)N/N=C(\C)c1ccc(Cl)s1 was read as aSyn UTR act -70*.

Screening data as filed in PubChem BioAssay.
